About 79,000 compounds went through this panel and 15% of them were active in at least one assay; those are over-represented in the sample as a whole. Values without a mark were called inactive. Activity calls are given as the source filed them. No stated cut-off is given here; in the data, active means growth inhibition above about 70%; inactive means the rest.

A short description of test [1]: NCI Yeast Anticancer Drug Screen. Data for the rad50 strain (AID 155).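 Further: 0% = growth of vehicle-only cultures of the same strain.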 The settings on record: S. cerevisiae rad50 strain growth inhibition; at 50.0 µM; hits give high values. Summed up:
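Yeast carrying a defined DNA repair defect were exposed to test compounds, and growth was compared with vehicle-treated controls to give percent inhibition.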

Test [2] can be described thus: NCI Yeast Anticancer Drug Screen. Data for the mec2-1 strain (AID 157). The conditions noted are these: S. cerevisiae mec2-1 strain, at 50.0 µM, hits give high values. Summed up:
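Mutant yeast (mec2-1) grown with compound; growth inhibition relative to vehicle control reported.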

Test [3] in a line: NCI Yeast Anticancer Drug Screen. Data for the sgs1 mgt1 strain (AID 161).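 Further: 0% = growth of cultures given vehicle only.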 The conditions noted are these: S. cerevisiae sgs1 mgt1 strain, at 50.0 µM, hits give high values. The gist of the method: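 Yeast cells carrying a defined DNA-repair defect were exposed to test compounds. Growth inhibition was measured relative to vehicle-treated controls.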
Test [4] in a line: NCI Yeast Anticancer Drug Screen. Data for the cln2 rad14 strain (AID 165).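 Further: 0% = growth equal to vehicle treated cultures.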 The conditions noted are these: S. cerevisiae cln2 rad14 strain, at 50.0 µM, hits give high values. Summed up:
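Readout is yeast growth inhibition versus vehicle-treated controls, using a strain with cln2 and rad14 alterations exposed to compound.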

Test [5] can be described thus: NCI Yeast Anticancer Drug Screen. Data for the bub3 strain (AID 167). The settings on record: S. cerevisiae bub3 mutant strain, at 50.0 µM, hits give high values. Summed up:
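Compounds were applied to a genetically altered yeast strain carrying a cell-cycle control defect. Growth inhibition was scored against vehicle-treated controls.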

The nature of test [6]: NCI Yeast Anticancer Drug Screen. Data for the mlh1 rad18 strain (AID 175). The conditions noted are these: S. cerevisiae mlh1 rad18 strain growth inhibition; at 50.0 µM; hits give high values. Summed up:
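Genetically defined yeast (DNA repair-deficient) exposed to compounds; growth inhibition determined relative to vehicle.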

`O=S1(=O)N2CN3CCN(C2)CN1C3`: the growth inhibition was 36.5% in test [1]; 40.4% in test [2]; 31.4% in test [3]; -25.3% in test [4]; 12.1% in test [5]; 34% in test [6].
Take `Cc1ccc2n[se]nc2c1`: the growth inhibition was 11.6% in test [1]; -15.4% in test [2]; -16.8% in test [3]; -0.3% in test [4]; -15.1% in test [5]; -8.15% in test [6].
`COP(=O)(OC)C(N)CCSC` (centres undefined): the growth inhibition in test [1] is -25.1%; in test [2] it was -65.7%; in test [3], -61.8%; in test [4], 23.7%; in test [5] it was 17.1%; in test [6] it was -2.1%.
For the molecule `COc1ccc2ccc3oc([N+](=O)[O-])cc3c2c1`, the growth inhibition in test [1] was 14.8%; in test [2] it was 25.7%; in test [3] it was -23.9%; in test [4], -14%; in test [5] it was -36%; in test [6], -36%.
Turning to `CC(=O)CC1(OC(=O)C2C(C=C(C)C)C2(C)C)C(=O)Nc2ccccc21` (centres undefined), the growth inhibition is 40.5% in test [1]; 16.4% in test [2]; 18.6% in test [3]; 8.85% in test [4]; 23.1% in test [5]; 39.5% in test [6].
As for `[Cl][Ni][Cl].[NH-]C1CCCCC1[NH-].[NH-]C1CCCCC1[NH-]` (centres undefined), the growth inhibition in test [1] was -22.9%; in test [2] it was -6.45%; in test [3] it was 0.85%; in test [4] it was -18.6%; in test [5], 11.8%; in test [6], -1.85%.
For `CCCC[As](CCCC)SC1OC(COC(C)=O)C(OC(C)=O)C(OC(C)=O)C1OC(C)=O` (centres undefined), the growth inhibition is 98.6% (active) in test [1]; 98.7% (active) in test [2]; 98.8% (active) in test [3]; 96.9% (active) in test [4]; 98.5% (active) in test [5]; 98.1% (active) in test [6].
Regarding `CC12CCC(O)CC1CCC1C2CCC2(C)C(C3=CC(=O)OC3)CCC12` (centres undefined), the growth inhibition in test [1] was 7.05%; in test [2] it was 18.4%; in test [3], 30.6%; in test [4], 12.1%; in test [5] it was 12.1%; in test [6], 42.5%.
With `C=CP(=O)(OCCCl)OCCCl`, the growth inhibition in test [1] was 24.5%; in test [2], -0.7%; in test [3], 2.3%; in test [4], 18.1%; in test [5], -1.6%; in test [6], 12.9%.
Turning to `C=C1CC/C=C(/C)C(=O)C(OC(C)=O)C2C1CC2(C)C` (centres undefined), the growth inhibition in test [1] is 78% (active); in test [2], 83.6% (active); in test [3], 81.2% (active); in test [4] it was 70.7% (active); in test [5] it was 86.2% (active); in test [6] it was 81.4% (active).
Consider `C[C@H]1C(=O)O[C@@H]2CCN3CC=C(COC(=O)[C@](C)(O)[C@@]1(C)O)[C@H]23`, for which the growth inhibition was -4.7% in test [1]; -4.2% in test [2]; 11.9% in test [3]; -2.85% in test [4]; -9.6% in test [5]; -44.1% in test [6].
Consider `O=[N+]([O-])c1ccc([As](=O)(O)c2cccc([N+](=O)[O-])c2)cc1`, for which the growth inhibition is 0.8% in test [1]; 1.3% in test [2]; 0.65% in test [3]; -28.9% in test [4]; 38.9% in test [5]; 7.4% in test [6].
As to `O=C(O)CN(CCN(CC(=O)O)CC(=O)O)CC(=O)O.[Cl][Pd][Cl]`, the growth inhibition in test [1] is 41.7%; in test [2] it was 51.5%; in test [3], 48.2%; in test [4], 21.7%; in test [5], 44.6%; in test [6], 62%.
Turning to `Cc1nc(N)nc(N)c1CCCOc1ccc(NC(=O)c2cccc(S(=O)(=O)F)c2)cc1`, the growth inhibition in test [1] was 33.2%; in test [2], 25.9%; in test [3], 15.4%; in test [4], 19.2%; in test [5], -4.45%; in test [6] it was 30.4%.
For the molecule `CSCCC([NH-])C(=O)O.CSCCC([NH-])C(=O)O.[Cu+2]` (centres undefined), the growth inhibition in test [1] is -18.1%; in test [2], 7.95%; in test [3], -9.2%; in test [4], -33.3%; in test [5], -13.1%; in test [6] it was -2.5%.
Regarding `CC1(C)CC(=O)CC(C)(C)C1`, the growth inhibition in test [1] is -25.6%; in test [2], -12.2%; in test [3], -1.65%; in test [4] it was 4.35%; in test [5], -13.2%; in test [6] it was -11.2%.
In the case of `CC(=N\O)/C(C)=N/O.CC(=N\O)/C(C)=N/O.[Ni]`, the growth inhibition is -5.1% in test [1]; 3.6% in test [2]; -7.35% in test [3]; 0.95% in test [4]; 5.4% in test [5]; -10.9% in test [6].
`[Cl][Pd]([Cl])([Cl])[Cl].[NH-]CC[NH-].[NH-]CC[NH-].[Pd+2]`: the growth inhibition in test [1] was 28.7%; in test [2], 16.9%; in test [3], 32%; in test [4], -3.5%; in test [5] it was 26.4%; in test [6], 54.7%.
As for `COc1cc2c(cc1O)N=C[C@@H]1CCC(O)N1C2=O` (mixture of isomers), the growth inhibition was 19.6% in test [1]; 16.3% in test [2]; 19.2% in test [3]; 58.8% in test [4]; -2.2% in test [5]; 3.9% in test [6].

For the origin of these results see PubChem BioAssay (NCI).
